These results are taken from PubChem BioAssay (NCI).

This is part of a sample that, as a whole, favours compounds with a hit. Of some 79,000 tested, about 15% had one in any assay. Unmarked numbers belong to inactive results. Calls of active or inactive are those of the source. Cut-off read from the data, not from the text of the source: active = growth inhibition above about 70%; inactive = the rest.

Test [1] in a line: NCI Yeast Anticancer Drug Screen. Data for the rad50 strain (AID 155).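 Note: 0% = growth of vehicle-only cultures of the same strain.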 The note with it: S. cerevisiae rad50 strain growth inhibition, hits give high values. The essentials: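 A DNA repair-deficient yeast mutant serves as the test organism; compound-induced growth inhibition is calculated against vehicle-treated cells.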
Test [2] in a line: NCI Yeast Anticancer Drug Screen. Data for the mec2-1 strain (AID 157). The note with it: S. cerevisiae mec2-1 strain, hits give high values. A digest of the protocol: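 mec2-1 yeast strain, carrying an alteration in DNA damage repair or cell cycle control, was exposed to compounds; growth inhibition was measured relative to vehicle-treated controls.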
The nature of test [3]: NCI Yeast Anticancer Drug Screen. Data for the sgs1 mgt1 strain (AID 161).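 Note: 0% = growth of cultures given vehicle only.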 The note with it: S. cerevisiae sgs1 mgt1 strain, hits give high values. A digest of the protocol:
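Yeast cells carrying a defined DNA-repair defect were exposed to test compounds. Growth inhibition was measured relative to vehicle-treated controls.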

Test [4] in a line: NCI Yeast Anticancer Drug Screen. Data for the cln2 rad14 strain (AID 165).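 Note: 0% = growth equal to vehicle treated cultures.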 The following applies: S. cerevisiae cln2 rad14 strain, hits give high values. A digest of the protocol:
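Yeast carrying cln2 and rad14 alterations (cell cycle control and DNA damage repair) were exposed to compounds. Growth inhibition was measured against vehicle-treated controls.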

Test [5] can be described thus: NCI Yeast Anticancer Drug Screen. Data for the bub3 strain (AID 167). The following applies: S. cerevisiae bub3 mutant strain, hits give high values. A digest of the protocol:
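Inhibition values come from growth of compound-treated mutant yeast normalised to vehicle-treated controls.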

Test [6] is described as follows: NCI Yeast Anticancer Drug Screen. Data for the mlh1 rad18 strain (AID 175). The note with it: S. cerevisiae mlh1 rad18 strain growth inhibition, hits give high values. The essentials:
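Growth inhibition of the yeast strain was measured after compound exposure and expressed relative to vehicle-treated controls. The strain carries defined defects in DNA damage repair.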

Where [7] appears, read: at 5.0 µM (retest, dose inferred, filed as 0.5).
Where [8] appears, read: at 50.0 µM (retest, dose inferred, filed as 5.0).

As to `CCCC(=O)Oc1ccc(-c2ccccc2)cc1Br`, the growth inhibition in test [1] (setting [7]) is 2%; in test [1] (setting [8]), 83% (active); in test [1] (at 50.0 µM) it was 96.5% (active); in test [2] (setting [7]), 2%; in test [2] (setting [8]) it was 86% (active); in test [2] (at 50.0 µM), 91.5% (active). Also, the growth inhibition was 4% in test [3] (setting [7]); 81% (active) in test [3] (setting [8]); 94.5% (active) in test [3] (at 50.0 µM); 6% in test [4] (setting [7]); 84% (active) in test [4] (setting [8]); 86.7% (active) in test [4] (at 50.0 µM). Besides, the growth inhibition was 18% in test [5] (setting [7]); 77% (active) in test [5] (setting [8]); 91.1% (active) in test [5] (at 50.0 µM); -1% in test [6] (setting [7]); 73% (active) in test [6] (setting [8]); 95.9% (active) in test [6] (at 50.0 µM).

Regarding `O=c1c2ccccc2[nH]c2c1[nH]c1ccccc12`, the growth inhibition in test [1] (setting [7]) is 10%; in test [1] (setting [8]), 23%; in test [1] (at 50.0 µM), 37%; in test [2] (setting [7]), 11%; in test [2] (setting [8]), 25%; in test [2] (at 50.0 µM), -11.7%. For the same compound, the growth inhibition in test [3] (setting [7]) was 5%; in test [3] (setting [8]), 24%; in test [3] (at 50.0 µM), -1.65%; in test [4] (setting [7]), 7%; in test [4] (setting [8]), 11%; in test [4] (at 50.0 µM) it was 83.4% (active). The growth inhibition in test [5] (setting [7]) was 7%; in test [5] (setting [8]) it was 22%; in test [5] (at 50.0 µM), -20.6%; in test [6] (setting [7]), 12%; in test [6] (setting [8]), 28%; in test [6] (at 50.0 µM), 19.9%.

Regarding `O=C(CC[P+](c1ccccc1)(c1ccccc1)c1ccccc1)c1ccccc1`, the growth inhibition is 10% in test [1] (setting [7]); 78% (active) in test [1] (setting [8]); 94.8% (active) in test [1] (at 50.0 µM); 6% in test [2] (setting [7]); 92% (active) in test [2] (setting [8]); 94.8% (active) in test [2] (at 50.0 µM). In addition, the growth inhibition was 4% in test [3] (setting [7]); 74% (active) in test [3] (setting [8]); 86.2% (active) in test [3] (at 50.0 µM); -3% in test [4] (setting [7]); 71% (active) in test [4] (setting [8]); 95.6% (active) in test [4] (at 50.0 µM). The growth inhibition in test [5] (setting [7]) was 7%; in test [5] (setting [8]) it was 79% (active); in test [5] (at 50.0 µM), 94.8% (active); in test [6] (setting [7]), 3%; in test [6] (setting [8]), 84% (active); in test [6] (at 50.0 µM) it was 93.1% (active).

In the case of `OCCCNc1nc2c(Cl)cc(Cl)cc2c2ccccc12`, the growth inhibition was 16% in test [1] (setting [7]); 49% in test [1] (setting [8]); 50% in test [1] (at 50.0 µM); 6% in test [2] (setting [7]); 28% in test [2] (setting [8]); 15.4% in test [2] (at 50.0 µM). The growth inhibition in test [3] (setting [7]) is 8%; in test [3] (setting [8]) it was 30%; in test [3] (at 50.0 µM), 72.7% (active); in test [4] (setting [7]), -6%; in test [4] (setting [8]), -16%; in test [4] (at 50.0 µM) it was 19.4%. In addition, the growth inhibition in test [5] (setting [7]) is -6%; in test [5] (setting [8]), -5%; in test [5] (at 50.0 µM), 76.2% (active); in test [6] (setting [7]), 4%; in test [6] (setting [8]), 30%; in test [6] (at 50.0 µM) it was 92.8% (active).

On to `O=C(CC1CCCC(CC(=O)c2ccccc2)N1CCc1ccccc1)c1ccccc1` (configuration not stated), for which the growth inhibition in test [1] (setting [7]) is 39%; in test [1] (setting [8]), 97% (active); in test [1] (at 50.0 µM) it was 89.7% (active); in test [2] (setting [7]), 23%; in test [2] (setting [8]) it was 99% (active); in test [2] (at 50.0 µM) it was 90.6% (active). The growth inhibition in test [3] (setting [7]) was 41%; in test [3] (setting [8]), 98% (active); in test [3] (at 50.0 µM), 92.8% (active); in test [4] (setting [7]), 27%; in test [4] (setting [8]), 97% (active); in test [4] (at 50.0 µM), 91.8% (active). Besides, the growth inhibition is 41% in test [5] (setting [7]); 98% (active) in test [5] (setting [8]); 89.7% (active) in test [5] (at 50.0 µM); 34% in test [6] (setting [7]); 98% (active) in test [6] (setting [8]); 89.2% (active) in test [6] (at 50.0 µM).

As for `CNC(=O)OCC1=CC(=O)C(OC)=C(OC)C1=O`, the growth inhibition in test [1] (setting [7]) was -15%; in test [1] (setting [8]), -8%; in test [1] (at 50.0 µM), 4.5%; in test [2] (setting [7]) it was -12%; in test [2] (setting [8]), -14%; in test [2] (at 50.0 µM) it was 11.9%. Besides, the growth inhibition in test [3] (setting [7]) was -10%; in test [3] (setting [8]), -2%; in test [3] (at 50.0 µM) it was 28.4%; in test [4] (setting [7]), -6%; in test [4] (setting [8]), -5%; in test [4] (at 50.0 µM), 9.55%. The growth inhibition in test [5] (setting [7]) was -9%; in test [5] (setting [8]) it was -6%; in test [5] (at 50.0 µM), -20.6%; in test [6] (setting [7]), -8%; in test [6] (setting [8]), -5%; in test [6] (at 50.0 µM), 8.95%.

Regarding `Clc1ccc2c(Cl)c3c(nc2c1)CCCC3`, the growth inhibition in test [1] (setting [7]) was -1%; in test [1] (setting [8]), 98% (active); in test [1] (at 50.0 µM), 99% (active); in test [2] (setting [7]), 2%; in test [2] (setting [8]) it was 99% (active); in test [2] (at 50.0 µM) it was 99.5% (active). The growth inhibition in test [3] (setting [7]) is 2%; in test [3] (setting [8]), 99% (active); in test [3] (at 50.0 µM) it was 48.1%; in test [4] (setting [7]), 0%; in test [4] (setting [8]) it was 99% (active); in test [4] (at 50.0 µM), 99.3% (active). Also, the growth inhibition was 3% in test [5] (setting [7]); 98% (active) in test [5] (setting [8]); 99.5% (active) in test [5] (at 50.0 µM); -5% in test [6] (setting [7]); 94% (active) in test [6] (setting [8]); 99.2% (active) in test [6] (at 50.0 µM).

For the compound `COC12C(COC(N)=O)C3=C(C(=O)C(C)=C(N)C3=O)N1CC1C2N1C(=O)c1ccc(Cl)cc1` (configuration not stated), the growth inhibition was 12% in test [1] (setting [7]); 57% in test [1] (setting [8]); 43.3% in test [1] (at 50.0 µM); 15% in test [2] (setting [7]); 75% (active) in test [2] (setting [8]); 50.1% in test [2] (at 50.0 µM). Moreover, the growth inhibition in test [3] (setting [7]) was 20%; in test [3] (setting [8]), 81% (active); in test [3] (at 50.0 µM) it was 65.5%; in test [4] (setting [7]) it was 3%; in test [4] (setting [8]), 72% (active); in test [4] (at 50.0 µM), 46.4%. Moreover, the growth inhibition in test [5] (setting [7]) was 3%; in test [5] (setting [8]), 50%; in test [5] (at 50.0 µM), 43.4%; in test [6] (setting [7]), 25%; in test [6] (setting [8]), 86% (active); in test [6] (at 50.0 µM), 71.1% (active).

`O=C1C=CC(=NN=C(c2ccccc2)c2ccccc2)C=C1`: the growth inhibition in test [1] (setting [7]) was -27%; in test [1] (setting [8]) it was -1%; in test [1] (at 50.0 µM), 55%; in test [2] (setting [7]) it was -16%; in test [2] (setting [8]) it was -21%; in test [2] (at 50.0 µM) it was 54.5%. Besides, the growth inhibition in test [3] (setting [7]) was -21%; in test [3] (setting [8]), -10%; in test [3] (at 50.0 µM) it was 38.1%; in test [4] (setting [7]), -27%; in test [4] (setting [8]) it was -17%; in test [4] (at 50.0 µM), 44%. The growth inhibition in test [5] (setting [7]) is -14%; in test [5] (setting [8]), -22%; in test [5] (at 50.0 µM), 63.9%; in test [6] (setting [7]), -38%; in test [6] (setting [8]), -2%; in test [6] (at 50.0 µM), 53%.
